# Experimental data as given in PubChem BioAssay AID1347417 (National Center for Advancing Translational Sciences (NCATS), 2020).
# Among all 120,000 compounds or so, about 5,300 (4.4%) were called active. Not shown: some 22% with an inconclusive outcome. The sample holds actives, similar compounds and a random draw of the others, so the mix is not that of the screen. Values without a mark were called inactive. Calls come from the whole dose curve; as a rule, active = well fitted inhibition curve with a large enough effect; inconclusive = small, poorly fitted or top-dose-only effect; inactive = no such curve, though single readings can be large or run the other way.
# Experiment: qHTS Primary assay for Inhibitors of Plasmodium falciparum Dd2 growth in vitro; note: nearly all actives have a fitted effect of over 65% in size;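 for activity, negative = inhibition: plate controls were DMSO vehicle for no effect and reference drug for full effect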
# Settings: P. falciparum Dd2 growth, SYBR Green, 72 h; series mostly up to 28.9 µM; activity, negative = inhibition: at the top concentration
# Text: Malaria, a parasitic disease spread to humans through the bite of a Plasmodium infected Anopheles mosquito, continues to be a global health burden affecting millions of people, with an estimated 228 million cases and 405,000 deaths in 2018. Concerns about safety and limitations of current antimalarial treatments strongly emphasize the need to develop new therapeutic options. The scarce number of chemotypes and validated drug targets with efficacy against the liver stage, have hindered development of new antimalarials. To address this, a chemoprophylactic drug discovery effort was conducted through a combined phenotypic high-throughput asexual blood stage and liver stage screen, providing a robust foundation to identify liver-stage active lead chemotypes. Compounds were initially screened against Plasmodium falciparum Dd2 strain parasites using a in vitro SYBRGreen-1 based 72 hr proliferation assay to identify novel chemotypes to advance to liver stage assays. NIH/NCATS Early Translation Branch Assay Submitter (PI): Anton Simeonov Ph.D.
# Malaria-vivax Assay Protocol: PROTOCOL TABLE (as described by Inglese et al., 2007) SEQUENCE No. (e.g., 1, 2, 3, etc.); […] (e.g., Cells, Incubation, Reagent, etc.); VALUE; DESCRIPTION SEQUENCE, Parameter, Description 1; Reagent; 3 uL complete malaria growth medium, 1536 TC treated Black clear bottom plate 2; Controls; 23 nL positive control artesunate (300 nM final) to column 1; Neutral control DMSO to columns 2-4 3; Compound; 23 nL of compounds in dose response concentration (29 uM to 0.5 nM final) 4; Reagent; 5 uL malaria infected red blood cells (2.5% hematocrit final, 0.3% parasitemia 5; Time; 72 hours at 37C (5% O2, 5% CO2, 90% N2; 95% Rh) 6; Reagent; 2 uL lysis buffer/SYBRGreen-1, 25 sec shake immediately following dispense 7; Time; ~16 hours at 37C (5% O2, 5% CO2, 90% N2; 95% Rh) 8; Detector; EnVision (PerkinElmer) bottom read at 485/14nm excitation and 535/25 nm emission NOTES (numbers refer to sequence above): 1; Complete Malaria Growth Media: 1X RPMI-1640 w/L-glutamine, 5.5g/L Albumax II, 367 uM Hypoxanthine, 25 mM HEPES, 0.25% Sodium Bicarbonate, 35 uM Gentamicin sulfate 2; Controls were added using the Kalypsis Pintool (Wako USA) equipped with 1536 pinhead 3; Compounds were added in a 7-point, titration with a high final concentration of 29 uM by Pintool from seven inter-plate titrations of library plates and two DMSO control plates at the beginning and end (see Yasgar et al., 2008). 4; Red blood cells infected with Plasmodium falciparum Dd2 parasites were used. 6; Lysis buffer: 20 mM Tris-HCl, 10 mM EDTA, 0.16% Saponin, 1.6% Triton-X, 10X SYBR Green. REFERENCE: Inglese J, Shamu CE, Guy RK. 2007. Reporting data from high-throughput screening of small-molecule libraries. Nat Chem Biol. doi:10.1038/nchembio0807-438 Yasgar A, Shinn P, Jadhav A, Auld D, Michael S, Zheng W, Austin CP, Inglese J, Simeonov A. 2008. Compound Management for Quantitative High-Throughput Screening. J Lab Autom 13:79-89. doi:10.1016/j.jala.2007.12.004
# Potency is the fitted concentration of half-maximal effect.
Compound,outcome,"activity, negative = inhibition",Potency
Cc1cc(C)cc(C(=O)N2CC(c3nnc(-c4ccncc4)o3)C3(CCOCC3)C2)c1 (stereo unspecified),,-28.2% (inactive),
COc1ncccc1Nc1ncc(-c2ccccc2)c2c1OCC2,,-0.012% [at 44.1 µM] (inactive),
COC(=O)c1cc2occc2n1Cc1nc(-c2ccccc2C)oc1C,,10.3% (inactive),
Cn1nnnc1SCCCNCc1ccc(Cl)cc1,,-18.1% (inactive),
O=C(Nc1ccc2nc(SCCOc3ccccc3)sc2c1)c1ccco1,,,4.47 µM (active)
COc1ccc(-n2nc(C)c([C@@H]3C=C[C@@H](NC(=O)Nc4ccccc4)C3)c2C)cc1,,,10 µM (active)
O=C(COc1ccc(F)cc1)N1CCC2(CC1)NCCc1c2[nH]c2ccccc12,,,10 µM (active)
Cc1oc2ncnc(N3CCCCC3)c2c1C(=O)N1CCN(c2cccc(Cl)c2)CC1,,-15.4% (inactive),
Cn1ccnc1CNC(=O)C[C@@H]1C[C@H]2O[C@H](CNC(=O)NCc3ccccc3)[C@@H](O)[C@H]2O1,inactive,,
O=C(C[C@@H]1CCNC[C@@H]1Cc1cc(COc2ccccc2)on1)NCc1ccco1,inactive [at 44.1 µM],,
COc1ccc2cc(C(=O)N3C[C@@H](Oc4ccccc4)C[C@H]3C(=O)N3CCOCC3)[nH]c2c1,,-1.38% (inactive),
CN[C@@H](CC(C)C)C(=O)N[C@@H]1C=C(C(=O)N[C@@H](Cc2ccc(O)cc2)C(N)=O)C[C@@H](O)[C@@H]1O,,0.132% (inactive),
C[S+](=O)([O-])c1ccc(CC(=O)N2CC(CNC(=O)C3CC3)C3(C2)CN(c2ccccc2)C3)cc1 (stereo unspecified),inactive,,
COc1ccc(C(=O)N2CCCCCCNC(=O)CC2)cn1,,-6.17% (inactive),
CN1C(=O)[C@H]2CN(Cc3ccccc3Cl)C[C@H]2C1=O,inactive,,
O=C1NCc2ccccc2CC12CCN(Cc1cccc(Cl)c1)CC2,,-22.5% (inactive),
CN(C)C(=O)c1nc(-c2cccnc2)c2ccccn12,,1.95% [at 44.1 µM] (inactive),
c1cc(-c2ccsc2)n2nc(C3CCCO3)nc2n1 (stereo unspecified),,-9.94% (inactive),
CCOc1ccc2c(n1)CCN(C(=O)Nc1ccc(OC)cc1C)C2,inactive,,
COc1ccccc1CCC(=O)N1CCC[C@H]1c1nc(-c2ccccc2)no1,inactive,,
Cc1nnc2n1CCC(NC(=O)c1cc(CN3CCOCC3)on1)CC2 (stereo unspecified),,60% (inactive),
O=C(NCCc1ccc(Cl)cc1)c1ccc2nc(CCc3ccccc3)oc2c1,,47.5% (inactive),
CC(Cn1cncn1)Nc1nc(-c2ccncc2)nc2c1cnn2C (stereo unspecified),,-8.69% (inactive),

Compound,outcome,"activity, negative = inhibition",Potency
Cc1cccc(CC(=O)N2CCC(c3noc(COCC4CC4)n3)CC2)c1,,-11.1% (inactive),
COc1ccc(OC)c(CNC(=O)C2(c3ccc(NC(C)=O)cc3)CCCCC2)c1,,-23.8% (inactive),
COc1ccc(-c2nc(C(C)C)nc3c2CN(C(=O)c2ccccc2F)CC3)cc1,,-24.9% (inactive),
CCN1c2cc(C(=O)Nc3ccc(F)c(C)c3)ccc2C(=O)N2CCCCC21 (stereo unspecified),,-9.86% (inactive),
COc1ccc(Nc2cc3c(nc2-c2ccccc2)nc(C(=O)NCCN(C)C)n3C)cn1,,-23.9% (inactive),
CCOC(=O)c1[nH]c(C)c(CCC(=O)N2CCN(c3ccccc3)CC2)c1C,,,3.98 µM (active)
COc1ccc(-c2[nH]nc3ncc(-c4ccccc4)nc23)c(C)c1,inactive [at 44.1 µM],,
COc1ccc(Nc2nc(-c3cccc(OC)c3OC)no2)cc1,inactive,,
Cc1ccc(NC(=O)Nc2ccc(C)n(CC(=O)NCCN3CCCC3)c2=O)cc1,inactive,,
COc1ccccc1CN1CCC(CNC(=O)c2cnn(-c3ccccc3Cl)c2C2CCN(C(=O)OC(C)(C)C)CC2)CC1,,,2.51 µM (active)
CCOc1ccc(C(=O)c2cn(Cc3ccccc3OC)c3ccc(F)cc3c2=O)cc1,,,10 µM (active)
COc1ccc(Nc2ccc3c(n2)CN(Cc2ccccc2C)C(=O)CO3)cn1,,-2.87% [at 44.1 µM],
COc1cccc(-c2nc(CS(=O)(=O)CC(=O)N3CCN(c4cc(C)ccc4C)CC3)c(C)o2)c1,,3.78% (inactive),
COc1cccc(CN2CCN(Cc3ncccc3C)CC2)c1O,inactive,,
Cc1ccc2c(c1)N1C(=O)OC[C@@H]1CCN(C(=O)c1ccno1)C2,,20.7% [at 44.1 µM] (inactive),
CCOc1cccc2cc(-c3cn4c(n3)sc3cc(C)ccc34)c(=O)oc12,,51.3% (inactive),
CCOc1ccccc1N(CC)C(=O)c1cc2ccc3cccnc3c2[nH]1,,,12.6 µM (active)
COc1ccc(C(=O)N2CCCC3(C2)C(=NC2CCCC2)NC(=O)N3c2cc(F)cc(F)c2)cc1 (stereo unspecified),,-18.2% (inactive),
CCn1cnnc1CC1CCN(C(=O)c2cc(-c3ccc(F)cc3)nc3ccccc23)CC1,inactive,,
CCc1ccc(Nc2nn3c(=O)c4cc5c(cc4nc3s2)OCO5)cc1,,10.9% (inactive),
COc1ccccc1N1CCN(S(=O)(=O)CCNC(=O)COc2ccc(F)cc2)CC1,,-1.92% (inactive),
CCOc1ccc(NC(=O)C2CCN(S(=O)(=O)c3cc(-c4noc(C)n4)ccc3C)CC2)cc1,,,3.98 µM (active)
COC(=O)N1CCC2(CC1)C(=NC1CCCC1)NC(=O)N2c1cc(F)cc(F)c1,,0.0213% (inactive),
